The results in this text go back to PubChem BioAssay (NCI).

Values joined by “and” are separate entries in the source; they are usually repeats but may differ in a detail not shown here. Equal entries are not always repeated. Compounds without any hit were thinned out: in the full panel of roughly 83,000, 20% have a hit.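 For each line, cells grew in 96-well plates with the test compound present at a single concentration for 48 hours.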 Active and inactive are the calls of the source.

This experiment deals with ACHN renal. Kind of experiment: NCI-60 one-dose screen, 48 h (100 = growth as untreated, 0 = no growth, -100 = all killed). The settings on record: 10 µM unless noted. On the procedure:
Growth inhibition of the ACHN human tumor cell line is measured as a screen for anti-cancer activity. Cells are grown in 96 well plates and exposed to the test compound for 48 hours. Compounds are tested at a single concentration, which is 10^-5 M for most compounds. The reported endpoint is percent growth (GI% or GIPRCNT), where numbers from 0 - 100% represent growth inhibition, and numbers from -100% - 0 represent cell death. For example, a value of 40 represents 60% growth inhibition. A value of 0 means no net growth occurred over the course of the experiment. A value of -40 indicates 40% of cells at the beginning of the experiment died by the end of the experiment. A value of -100 means all cells are dead at the end of the experiment.
NCI-60 Human Tumor Cell Lines Screen was performed using the standard one-dose NCI protocol, which is described in more detail at https://dtp.cancer.gov/discovery_development/nci-60/default.htm.
Compounds with GIPRCNT values below 10 were considered active. Activity score was based on GIPRCNT using the following formula: […]
Score is 0 for GIPRCNT values of 100 or above, 50 for GIPRCNT values of 0, and 100 for GIPRCNT values of -100.
In the case of `COc1ccc(-n2[nH]c3c(cnc4ccccc43)c2=O)cc1`, the growth was 95.9% (inactive) and 107% (inactive).

Consider `CCOC(=O)CN1CCC(C(=O)OCC)CC1`, for which the growth is 111% (inactive).

On to `CCNC1=CC(=O)c2ncccc2C1=O`, for which the growth is 59% (inactive).

Regarding `O=C(NC(CSSCC(NC(=O)OCc1ccccc1)C(=O)O)C(=O)O)OCc1ccccc1` (stereo not given), the growth is 88.6% (inactive) and 98.9% (inactive).

Turning to `CCOC(=O)C(N)Cc1cc(I)c(O)c(I)c1` (stereo not given), the growth is 106% (inactive) and 96% (inactive).

`OCCCc1ccccc1`: the growth was 106% (inactive).

For the compound `COc1ccc(CCO)cc1`, the growth is 103% (inactive).

Turning to `CC(=O)Oc1ccc(C(c2ccc(OC(C)=O)cc2)c2ccccn2)cc1`, the growth is 82.5% (inactive) and 81.1% (inactive).

For the compound `CC(=O)Nc1ccc2oc(=O)ccc2c1`, the growth is 113% (inactive).

For the compound `Cc1cc(NC(=O)NC(=O)c2ccccc2N(C)C)ccc1Oc1ncc(Br)cn1`, the growth was -17% (active) and 56.7% (inactive).

In the case of `COC(=O)c1nc(N)nc(C(=O)OC)c1C(=O)c1cccc2ccccc12`, the growth is 106% (inactive).

Consider `O=c1[nH]nnc2cc(Cl)ccc12`, for which the growth is 97.6% (inactive) and 101% (inactive).

In the case of `COC(=O)c1nc(=S)[nH]c(C(=O)OC)c1C(=O)c1ccccc1`, the growth is 101% (inactive).

Turning to `OCc1cccc(F)c1`, the growth was -0.315% (active).

In the case of `COCCCNC1=C(C#N)C(=O)NC(c2cccs2)S1` (stereo not given), the growth is 97.5% (inactive).

Consider `CCOC(C)=N`, for which the growth was 104% (inactive).

Turning to `CC(O)CCNC(c1ccccc1)C(O)c1ccccc1` (stereo not given), the growth is 109% (inactive).

In the case of `CCC(C)NC(=O)c1ccccc1C` (stereo not given), the growth is 95.4% (inactive).

As for `CCCCC/C(C)=N\NC(N)=S`, the growth was 92.6% (inactive).

`CC1NC(C)c2ccc3ccccc3c2O1` (stereo not given): the growth was 98.3% (inactive).

Consider `CC(C)(C)C1CCC(=NO)CC1` (stereo not given), for which the growth was 105% (inactive).

With `COc1ccc(S(=O)(=O)c2ccc(F)cc2)cc1`, the growth is 103% (inactive).

For `Clc1ccc(/C=C/c2ccc3ccccc3n2)cc1`, the growth was 55.8% (inactive) and 93.3% (inactive) and 83% (inactive).

Take `CCOC(=O)C1=C(C)NC(C)=C(C(=O)OCC)C1`: the growth is 109% (inactive) and 105% (inactive).

As to `CC1CC(O)CC(C)(C)C1.CC1CC(O)CC(C)(C)C1.CC1CC(O)CC(C)(C)C1.CC1CC(O)CC(C)(C)C1.[Ti]` (stereo not given), the growth is 111% (inactive).

Turning to `COC(=O)C(Cc1cn(C(C)=O)c2ccccc12)P(=O)(OC)OC` (stereo not given), the growth is 100% (inactive).

In the case of `O=[N+]([O-])c1ccc(NC2CCCCC2)nc1`, the growth was 101% (inactive) and 97.5% (inactive).

With `CC(=O)/C(N=Nc1ccc(S(=O)(=O)c2ccc(N=N/C(C(C)=O)=C(/C)O)cc2)cc1)=C(\C)O`, the growth is 104% (inactive).

Regarding `CCc1ccccc1-n1[nH]c(C)c(C=N)c1=O`, the growth was 105% (inactive).

For the compound `CC(=O)c1cccc(OC(=O)c2ccccc2)c1`, the growth is 109% (inactive).

With `Cc1cccc(Cl)c1N`, the growth is 108% (inactive).

For `CCCCCCC(C)CC1=C(O)c2ccccc2C(=O)C1=O` (stereo not given), the growth is 37.5% (inactive).

As to `Cc1ccc(C(=O)c2ccc(C)cc2)cc1`, the growth was 99.8% (inactive) and 107% (inactive).

Take `COc1ccccc1OCC(O)CO` (stereo not given): the growth is 102% (inactive) and 110% (inactive).

Consider `COc1cc(Cl)ccc1C`, for which the growth was -8.72% (active).

As for `CCN(C)c1ccccc1`, the growth was 103% (inactive).

Take `Nc1ccccc1SC1CC(=O)N(c2ccc(I)cc2)C1=O` (stereo not given): the growth was 86% (inactive).

Turning to `CC(C)(C)OC(=O)NCCc1ccc(N)cc1`, the growth is 105% (inactive).

`CC(NC(=O)CCl)c1ccccc1` (stereo not given): the growth is 106% (inactive).

In the case of `O=C(c1ccccc1)C1(Br)CCCCC1`, the growth is 100% (inactive).
